Activity calls are given as the source filed them. Unless noted, no stated cut-off is given here; in the data, active means nuclear beta-catenin stimulation mostly above about 4.2% (no sharp cut-off); inactive means mostly below about 10%.
Tests used:
[1] = stimulators of nuclear beta-catenin in C2C12, primary screen, imaging, WNT3A-conditioned medium, mouse C2C12, NPC library (AID 1117326); conditions: stronger effect = higher value; further: reference of the scale not given here
[2] = stimulators of insulin release from INS-1E, primary screen, cell-based, 5 mM glucose, NPC library (AID 1117329;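 active means compound raises insulin release from rat beta cells at 5 mM glucose, no numeric limit stated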; further: reference of the scale not given here); conditions: rat INS-1E insulin secretion, at 10 µM, stronger effect = higher value
[3] = growth inhibition of GSK3B-pretreated HCT116 cells – cell-based, CellTiter-Glo, 0.2 to 20 µM (AID 1117336;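 active means compounds lowering colon cancer cell viability after pretreatment blocking the GSK3B kinase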); conditions: HCT116 viability after GSK3B inhibitor, at 20 µM, stronger effect = higher value
[4] = inhibition of endothelial tube formation, primary screen, imaging, VEGF stimulated, CD31 staining, tube area, NPC library (AID 1117340;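 active means compound that reduces growth-factor-driven endothelial tube area in a mixed cell culture, no cutoff stated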); conditions: VEGF-stimulated ADSC/ECFC co-culture, at 10 µM, stronger effect = higher value
[5] = glucagon-like peptide 1 release enhancers, primary assay, NCI-H716 cell line, NPC library (AID 1117341;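 active means compound raises GLP1 secretion from the human gut endocrine cells, with no numeric limit stated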; further: reference of the scale not given here); conditions: NCI-H716 cells, at 10 µM, stronger effect = higher value
[6] = HCT116 colon cancer cell growth inhibition, primary screen, CellTiter-Glo luminescence, NPC library (AID 1117342;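 active means compounds that lower survival of HCT116 colon cancer cells in the luminescence readout, no numeric limit stated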); conditions: at 20 µM (top of the series)
[7] = CellTiter-Glo luminescent readout of SW480 viability loss, NPC library primary (AID 1117343;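 active means compounds that lower viability of the colon cancer cells in the luminescence readout, with no numeric limit stated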); conditions: CellTiter-Glo luminescence; at 20 µM (top of the series)
[8] = decreased DLD-1 cellular survival, CellTiter-Glo luminescent readout, NPC compound collection, primary HTS (AID 1117346;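 active means compounds that lower survival of DLD-1 colon cancer cells in the luminescence readout, no cutoff given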); conditions: DLD-1 viability, CellTiter-Glo luminescence; at 20 µM (top of the series)

SMILES | nuclear beta-catenin stimulation ([1]; at 10 µM) | nuclear beta-catenin stimulation ([1]; stimulation, at 2 µM) [%] | insulin secretion stimulation [2] | viability decrease [3] | tube area decrease [4] | GLP1 secretion stimulation [5] | inhibition of viability [6] | viability decrease (inhibition) [7] | viability decrease (inhibition) [8]
CCCc1c2oc(C(=O)O)cc(=O)c2cc2c(=O)cc(C(=O)O)n(CC)c12 | -1.6% (inactive) | -1 | 2.6% (inactive) | 7.4% (inactive) | -19.4% (inactive) | -2.3% (inactive) | 18.2% (inactive) | 34.6% (inactive) | 15.2% (inactive)
NC(=O)CC[C@@H](N)C(=O)O | 2.1% (inactive) | 3.8 | -0.7% (inactive) | -14.2% (inactive) | 15.2% (inactive) | -0.1% (inactive) | 2.55% (inactive) | 11.4% (inactive) | -7.9% (inactive)
O=C(c1ccccc1)c1ccccc1 | 0.7% (inactive) | 1.3 | -0.6% (inactive) | 8.9% (inactive) | -20.2% (inactive) | 2.4% (inactive) | 22.5% (inactive) | 21% (inactive) | 9.1% (inactive)
CC(CC(C#N)(c1ccccc1)C(C)C)N(C)C (centres undefined) | 2.7% (inactive) | 0.9 | 3.4% (inactive) | -53.4% (inactive) | 1.3% (inactive) | 0.5% (inactive) | -4.77% (inactive) | 14.5% (inactive) | -20% (inactive)
COc1ccnc2c1CCCCC2S(=O)c1nc2ccccc2[nH]1 (centres undefined) | -0.3% (inactive) | 3 | 1.6% (inactive) | -54.1% (inactive) | 13.2% (inactive) | 9.2% (inactive) | 27.5% (inactive) | 31.6% (inactive) | 11.3% (inactive)
CC1c2ccccc2CN1NC(=O)c1ccc(Cl)c(S(N)(=O)=O)c1 (centres undefined) | 1.2% (inactive) | 4.6 | 1.65% (inactive) | 26.4% (inactive) | -9.7% (inactive) | -1.8% (inactive) | 1.4% (inactive) | -21.1% (active) | -10.8% (inactive)
COC(=O)CCC[N+](C)(C)C | -0.8% (inactive) | 0.6 | -6.3% (inactive) | -4.8% (inactive) | 6.6% (inactive) | -14% (inactive) | 4.6% (inactive) | 2.9% (active) | -12.1% (inactive)
C/C(=C1\CCOC(=O)S1)N(C=O)Cc1cnc(C)nc1N | -0.3% (inactive) | 0.1 | 4.7% (inactive) | -6.1% (inactive) | -16.6% (inactive) | 8.1% (inactive) | 19.8% (inactive) | 3.7% (inactive) | 1.5% (inactive)
Oc1cccc(-c2c3nc(c(-c4cccc(O)c4)c4ccc([nH]4)c(-c4cccc(O)c4)c4nc(c(-c5cccc(O)c5)c5ccc2[nH]5)CC4)C=C3)c1 | 24.3% (inactive) | -1.7 | -1.15% (inactive) | 95.2% (active) | -79.5% (inactive) | 13.6% (inactive) | 109% (active) | 141% (active) | 95.7% (active)
COc1cc(O)cc(O)c1 | 1.6% (inactive) | -0.2 | 4.5% (inactive) | -4.6% (inactive) | 10.6% (inactive) | -9.8% (inactive) | 7.93% (inactive) | 4% (inactive) | -9.1% (inactive)
CCOC(=O)c1cc(=O)c2c(OCC(COc3cccc4oc(C(=O)OCC)cc(=O)c34)OC(=O)[C@@H](N)CCCCN)cccc2o1 | 0.5% (inactive) | 1.2 | -1.2% (inactive) | -30% (inactive) | 4.5% (inactive) | 7.5% (inactive) | -25.1% (inactive) | -75% (inactive) | -11.5% (inactive)
Cc1ccc(CCn2c3c(c4cc(Cl)ccc42)CN(C)CC3)cn1 | 0.2% (inactive) | 0.7 | 42% (active) | 40.3% (inactive) | 3.4% (inactive) | 1.7% (inactive) | 62.1% (active) | 81.6% (active) | 11.5% (inactive)
C=CCOc1cc(Cl)ccc1C(=O)NCCN(CC)CC | -0.4% (inactive) | 0.3 | 16.7% (inactive) | 11% (inactive) | -13% (inactive) | 9.1% (inactive) | 30% (inactive) | 32.4% (inactive) | -3.9% (inactive)
CC(=O)O[C@H]1C[C@@H]2CC[C@H]3[C@H]4C[C@H]([N+]5(C)CCCCC5)[C@@H](OC(C)=O)[C@@]4(C)CC[C@@H]3[C@@]2(C)C[C@H]1[N+]1(C)CCCCC1 | 0.7% (inactive) | 0.2 | -1.1% (inactive) | -2.7% (inactive) | 9.9% (inactive) | -1.6% (inactive) | -3.6% (inactive) | -1.7% (active) | -2.8% (inactive)
NC(CSCC(=O)O)C(=O)O (centres undefined) | 0.1% (inactive) | 1.5 | -0.7% (inactive) | -2.5% (inactive) | 18.6% (inactive) | -2.3% (inactive) | 0.7% (inactive) | 0.9% (inactive) | -5.3% (inactive)
Cc1cccc(C)c1NC(=O)CN1CCCC1 | -0.4% (inactive) | 0.7 | 0.6% (inactive) | 4.2% (inactive) | -6.7% (inactive) | 1.1% (inactive) | 37.9% (inactive) | 3.5% (inactive) | 2.4% (inactive)
